For this experiment, the target named is Glucose transporter (Leishmania mexicana) (UniProt O61059). Description: ST_JUDE_LEISH: Cytotoxicity at 2uM final concentration against transgenic Leishmania Mexicana promastigotes LmGT2 that are glucose transport deficient and complemented with the L. Mexicana glucose transporter 2. Activity is measured by DNA content using SYBR green in vitro. The format is functional.
For `Cc1cccn2c(=O)c3cc(C(=O)NC(C)c4ccccc4)c(=N)n(CCc4ccccc4)c3nc12` (stereo not given), the inhibition stood at 11.9%.

On to `CN1CCN(CCCSc2ccc3c(c2)ncn3-c2cc(OCc3ccccc3C(F)(F)F)c(C(N)=O)s2)CC1`, for which the inhibition is 0.97%.

Turning to `COc1ccc(-c2cccc(NC(=O)c3ccc(Cl)cc3)c2)cc1CNC(C)C`, the inhibition is -1.5%.

Regarding `CNCCNCc1ccc(-c2ccc(-c3nc4cc(F)ccc4[nH]3)s2)cc1`, the inhibition amounted to 8.77%.

As to `COc1ccc(-c2cnc3ccc(N4CCCC4)nn23)cc1OC`, the inhibition was found to be 2.83%.

With `O=C(Nc1ccc(Oc2ccccc2)cc1)N(CCN1CCCC1)Cc1ccc(-c2ccc(CN3CCNCC3)cc2)cc1`, the inhibition is 0.38%.

As to `CC(C)NCc1ccc(-c2ccc(NC(=O)c3ccc(Cl)cc3)cc2)cc1`, the inhibition is 16.1%.

In the case of `Cc1cc2nc(-c3ccc(C(=O)NCc4cccc(C(F)(F)F)c4)cc3)[nH]c2cc1C`, the inhibition is -2.9%.

Consider `O=C(NCCc1cccc(Cl)c1Cl)c1cnc(N2CCN(c3ccncc3)CC2)c(Cl)c1`, for which the inhibition stood at 83.9%.

Turning to `Clc1cc(Br)ccc1-c1ccc(CNCC2CCNCC2)o1`, the inhibition is 1.69%.

`Oc1c(Cl)cc(-c2ccccc2)cc1CNC1CCCCC1`: the inhibition came to 0.52%.

In the case of `COc1ccc(/N=[N+](\[O-])c2ccccc2/[N+]([O-])=N/c2ccc(OC)cc2)cc1`, the inhibition stood at 1.68%.

Turning to `CC(C)(C)c1ccc(NC(=O)c2ccc(CN3CCCN(CC4CCCCC4)CC3)cc2)cc1`, the inhibition was 5.35%.

On to `COc1cccc(-c2csc(C(=O)NCC3CCN(Cc4ccc(C(C)C)cc4)C3)c2)c1` (stereo not given), for which the inhibition amounted to 0.03%.

As to `Nc1ccc(-c2cnc3[nH]cc(-c4ccc(C(=O)O)cc4)c3c2)cn1`, the inhibition was 1.27%.

On to `CCC(NC(=O)c1ccccc1NC(=O)c1ccc(C)cc1)C(=O)OC` (stereo not given), for which the inhibition was found to be 0.97%.

For `Cc1cnc(N2CCN(CC3CCN(C)CC3)CC2)nc1Oc1ccc(-n2ccnc2)cc1`, the inhibition was 2.78%.

`CC(C)(C)c1ccc(CN2CCC(CNC(=O)c3cc(-c4ccccc4C(F)(F)F)cs3)C2)cc1` (stereo not given): the inhibition is 1.21%.

For the compound `CCN1C(=O)N(CCC(C)C)C2(CCN(Cc3ccc(OC)cc3O)CC2)C1=O`, the inhibition was found to be 3%.

Consider `Cc1ccccc1C1CCN(C2CCC(NC(=O)C3=Cc4ccccc4OC3)CC2)CC1` (stereo not given), for which the inhibition came out at 4.67%.

For the compound `CC1(C)N=C(N)N=C(N)N1OCc1cc(Cl)c(CON2C(N)=NC(N)=NC2(C)C)cc1Cl`, the inhibition is -2.89%.

For the compound `Cc1nc(-c2ccncc2)sc1C(=O)Nc1ccc(Cl)cc1C(=O)Nc1ccc(Cl)cc1`, the inhibition is 2.19%.

As to `CCN(CC)CCN(Cc1ccc(-c2ccc(Cl)cc2)cc1)C(=O)Cn1c(CCc2cccc(F)c2F)nc(=O)c2ccccc21`, the inhibition is -1.69%.

Take `COc1ccc2nccc([C@@H](O)CN3CCC(NC(=O)Cc4cccc5c(Br)cccc45)CC3)c2c1`: the inhibition is 10.9%.

As for `Cc1cc(N(C)CCCN(C)C)nc(Nc2ccc(Br)cc2)n1`, the inhibition turned out to be 2.6%.

Regarding `O=C(Nc1ccc2c(c1)CCN2C1CCN(Cc2ccc(C(F)(F)F)cc2F)C1)c1ccco1` (stereo not given), the inhibition came to 1.6%.

With `c1cc2[nH]c(CCCc3nc4cc(C5=N[C@H]6CCCC[C@H]6N5)ccc4[nH]3)nc2cc1C1=N[C@@H]2CCCC[C@@H]2N1`, the inhibition is 0.34%.

Consider `CN(C)CC(=O)Nc1ccc(Nc2nccc(NCC(O)c3ccccc3)n2)cc1` (stereo not given), for which the inhibition is 0.21%.

`C=CCOc1ccc2ccccc2c1CNCCCCCCNCc1c(OCC=C)ccc2ccccc12`: the inhibition came out at 1.05%.

Turning to `FC(F)(F)c1cccc(CNC2CCN(CC3CCCCC3)CC2)c1`, the inhibition amounted to 3.27%.

For `COc1cccc(CCNCCCCCCNCCc2ccc(Cl)cc2)c1`, the inhibition came to 2.55%.

For `O=C(NCCCN1CCC(N2CCCCC2)CC1)C1=Cc2cc(Br)ccc2OC1`, the inhibition came out at 0.26%.

Regarding `CC(C)(C)c1ccc(CNCCOc2ccc(Nc3nnc(-c4ccc(-c5ncc[nH]5)cc4)o3)c3ccccc23)cc1`, the inhibition turned out to be 2.83%.

Consider `CCOc1c(Br)cc(Br)cc1CNCCCCNc1nc2ccccc2[nH]1`, for which the inhibition was 3.2%.

As to `FC(F)(F)c1cccc(N=C(S)NN=Cc2ccccn2)c1`, the inhibition amounted to 1.52%.

Take `Cc1cc(CN2CCC(C(=O)Nc3ccc(-c4nc5ccccc5[nH]4)cc3)CC2)oc1C`: the inhibition stood at 2.24%.

As for `O=C(/C=C/c1ccc(Cl)c(Cl)c1)NCCCCCN1CCC(NC(=O)Nc2ccc(Cl)cc2F)CC1`, the inhibition was 2.48%.

Take `Cc1cccc(CNc2nc(C)cc(N[C@@H](CC(C)C)C(=O)NCc3cccc(F)c3)n2)c1`: the inhibition is -0.42%.

For the compound `N=C(N)NN=Cc1ccccc1OCc1ccccc1Cl`, the inhibition amounted to 0.38%.

On to `c1ccc2c(c1)CN(Cc1cc3ccccc3[nH]1)CC1(CCN(Cc3c[nH]c4cnccc34)CC1)O2`, for which the inhibition was -0.44%.

The values above are taken from ChEMBL document CHEMBL3433997, “St. Jude Leishmania screening dataset” (2016).
